According to PubChem BioAssay (NCI):
Compounds without any hit were thinned out: in the full panel of roughly 79,000, 15% have a hit. Values without a mark were called inactive. Activity calls are given as the source filed them. Rule as the data show it: active = growth inhibition above about 70%; inactive = the rest.

Legend:
[1] = NCI Yeast Anticancer Drug Screen. Data for the rad50 strain (AID 155);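 also: 0% = growth of vehicle-only cultures of the same strain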; settings: S. cerevisiae rad50 strain growth inhibition, active compounds read high
Outline: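 Genetically altered yeast (DNA repair pathway); compound treatment; growth inhibition vs vehicle ctrl.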

[2] = NCI Yeast Anticancer Drug Screen. Data for the mec2-1 strain (AID 157); settings: S. cerevisiae mec2-1 strain, active compounds read high
Outline: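 Strain: mec2-1 (DNA repair/cell cycle alteration). Compound exposure, then growth measured; inhibition expressed relative to vehicle.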

[3] = NCI Yeast Anticancer Drug Screen. Data for the sgs1 mgt1 strain (AID 161);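 also: 0% = growth of cultures given vehicle only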; settings: S. cerevisiae sgs1 mgt1 strain, active compounds read high
Outline: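 Inhibition of yeast growth, normalised to vehicle-treated controls, is reported for a strain bearing genetic alterations in DNA damage repair.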

[4] = NCI Yeast Anticancer Drug Screen. Data for the cln2 rad14 strain (AID 165);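 also: 0% = growth equal to vehicle treated cultures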; settings: S. cerevisiae cln2 rad14 strain, active compounds read high
Outline: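 Compounds are applied to the cln2 rad14 yeast strain, and growth is then compared with that of vehicle-treated cultures to give inhibition.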

[5] = NCI Yeast Anticancer Drug Screen. Data for the bub3 strain (AID 167); settings: S. cerevisiae bub3 mutant strain, active compounds read high
Outline: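 Yeast carrying a defined mutation is treated with each compound, and growth is compared with that of vehicle-exposed cells to give inhibition.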

[6] = NCI Yeast Anticancer Drug Screen. Data for the mlh1 rad18 strain (AID 175); settings: S. cerevisiae mlh1 rad18 strain growth inhibition, active compounds read high
Outline: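 Read-out is yeast growth inhibition, calculated against vehicle-only controls. The compound was applied to a strain engineered with DNA damage repair alterations.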

[7] = at 5.0 µM (retest, dose inferred, filed as 0.5)
[8] = at 50.0 µM (retest, dose inferred, filed as 5.0)

| Compound | growth inhibition [1, 7] [%] | growth inhibition [1, 8] | growth inhibition ([1]; at 50.0 µM) | growth inhibition [2, 7] [%] | growth inhibition [2, 8] | growth inhibition ([2]; at 50.0 µM) | growth inhibition [3, 7] | growth inhibition [3, 8] | growth inhibition ([3]; at 50.0 µM) | growth inhibition [4, 7] [%] | growth inhibition [4, 8] | growth inhibition ([4]; at 50.0 µM) | growth inhibition [5, 7] [%] | growth inhibition [5, 8] | growth inhibition ([5]; at 50.0 µM) | growth inhibition [6, 7] | growth inhibition [6, 8] | growth inhibition ([6]; at 50.0 µM) |
| --- | --- | --- | --- | --- | --- | --- | --- | --- | --- | --- | --- | --- | --- | --- | --- | --- | --- | --- |
| OC(Cc1cccnc1)(c1ccccc1)c1ccc(Cl)cc1 (stereo not given) | -7 | 69% | 97.5% (active) | -3 | 80% (active) | 98% (active) | 6% | 79% (active) | 97.3% (active) | -1 | 64% | 94.2% (active) | -3 | 77% (active) | 97.2% (active) | -5% | 71% (active) | 98% (active) |
| Cc1ccc(C(CN(C)C)C(=O)c2ccccc2)cc1C (stereo not given) | -4 | 97% (active) | 4.8% | -2 | 97% (active) | 3.35% | -4% | 93% (active) | 36.3% | -3 | 42% | -23.6% | -2 | 97% (active) | 69.4% | -6% | 98% (active) | 27.4% |
| Cc1ccc(C)c(N2C/C(=N\NC(=O)CC#N)C(c3nc4ccccc4s3)C(=O)C2=O)c1 (stereo not given) | 0 | 1% | 7.9% | 0 | 2% | -0.3% | -3% | -3% | -5.2% | -3 | -1% | 12.6% | 33 | 19% | -0.3% | 1% | 1% | 20.9% |
| c1cc[c]([Ge]([O]c2cccc3cccnc23)([c]2ccccc2)[c]2ccccc2)cc1 | 10 | 10% | 73% (active) | 7 | 7% | 67% | -3% | -3% | 67.5% | 6 | 6% | 45.5% | 7 | 7% | 72.2% (active) | 10% | 10% | 74% (active) |
| O=C1C(Br)=C(C2CCCCC2)C(=O)c2ccccc21 | 54 | 99% (active) | 101% (active) | 59 | 100% (active) | 99.7% (active) | 78% (active) | 99% (active) | 99.6% (active) | 20 | 99% (active) | 100% (active) | 24 | 100% (active) | 99.5% (active) | 83% (active) | 99% (active) | 99.2% (active) |
| CC(=O)OC(OC(C)=O)c1ccc2ccc3cccc4ccc1c2c34 | 16 | 89% (active) | 63.4% | -1 | 78% (active) | 45.8% | -16% | 84% (active) | 61% | 3 | 78% (active) | 45.2% | -17 | 85% (active) | 69% | -3% | 89% (active) | 71.7% (active) |
| Cc1cc(Cc2ccc(Cl)cc2)ccc1O | 0 | 99% (active) | 56.4% | -8 | 99% (active) | 46.1% | 2% | 99% (active) | 99.2% (active) | -13 | 99% (active) | 51.9% | -19 | 99% (active) | 56.4% | 6% | 99% (active) | 47.9% |
| CC(=O)N1c2ccccc2Sc2ccc(C(=O)CCl)cc21 | 14 | 79% (active) | 95.7% (active) | 19 | 95% (active) | 95.7% (active) | 15% | 91% (active) | 93.9% (active) | 9 | 50% | 81.2% (active) | 8 | 91% (active) | 95.8% (active) | 30% | 94% (active) | 94.7% (active) |
| CC(=O)c1ccc2sc3ccccc3c2c1 | -92 | 96% (active) | 96% (active) | -45 | 72% (active) | 57.6% | -59% | 88% (active) | 70.2% (active) | -52 | 86% (active) | 33.4% | -51 | 85% (active) | 88% (active) | -120% | 92% (active) | 88.3% (active) |
| Cc1c2ccncc2c(C)c2c1[nH]c1ccc(OCCN(C)C)cc12 | 28 | 93% (active) | 99% (active) | 5 | 43% | 77.3% (active) | 5% | 53% | 93.3% (active) | 7 | 40% | 71.8% (active) | 4 | 32% | 88.9% (active) | 7% | 51% | 96.3% (active) |
